Assay [1] concerns the target CDK3/Cyclin E (Homo sapiens) (UniProt P24864+Q00526). To be noted: at 1 µM.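 Also: each figure is a mean percent inhibition of the CDK3/cyclin E complex.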
In assay [2] the target is Cyclin-dependent kinase 4 (Homo sapiens) (UniProt P11802). To be noted: at 0.1 µM.
The target is the same in assay [3]. To be noted: at 1 µM.
In assay [4] the target is Cyclin-dependent kinase 5 (Homo sapiens) (UniProt Q00535). To be noted: at 0.1 µM.
For assay [5] the target is unchanged. Conditions: at 1 µM.
Assay [6] addresses Cyclin-dependent kinase 6 (Homo sapiens) (UniProt Q00534). Conditions: at 0.1 µM.
For assay [7] the target is unchanged. Conditions: at 1 µM.
Assay [8] addresses Dual specificity protein kinase CLK2 (Homo sapiens) (UniProt P49760). To be noted: at 0.1 µM.
Assay [9] shares this target. To be noted: at 1 µM.
The target in assay [10] is Dual specificity protein kinase CLK3 (Homo sapiens) (UniProt P49761). Conditions: at 0.1 µM.
Assay [11] shares this target. To be noted: at 1 µM.
Assay [12] deals with Dual specificity tyrosine-phosphorylation-regulated kinase 1A (Homo sapiens) (UniProt Q13627). Conditions: at 0.1 µM.
Assay [13] shares this target. Conditions: at 1 µM.
Assay [14] concerns the target Dual specificity tyrosine-phosphorylation-regulated kinase 1B (Homo sapiens) (UniProt Q9Y463). To be noted: at 0.1 µM.
The target is the same in assay [15]. Conditions: at 1 µM.
For assay [16], the target named is T1, Dual specificity tyrosine-phosphorylation-regulated kinase 2 (Homo sapiens) (UniProt Q92630).
T1 sequence (whole entry): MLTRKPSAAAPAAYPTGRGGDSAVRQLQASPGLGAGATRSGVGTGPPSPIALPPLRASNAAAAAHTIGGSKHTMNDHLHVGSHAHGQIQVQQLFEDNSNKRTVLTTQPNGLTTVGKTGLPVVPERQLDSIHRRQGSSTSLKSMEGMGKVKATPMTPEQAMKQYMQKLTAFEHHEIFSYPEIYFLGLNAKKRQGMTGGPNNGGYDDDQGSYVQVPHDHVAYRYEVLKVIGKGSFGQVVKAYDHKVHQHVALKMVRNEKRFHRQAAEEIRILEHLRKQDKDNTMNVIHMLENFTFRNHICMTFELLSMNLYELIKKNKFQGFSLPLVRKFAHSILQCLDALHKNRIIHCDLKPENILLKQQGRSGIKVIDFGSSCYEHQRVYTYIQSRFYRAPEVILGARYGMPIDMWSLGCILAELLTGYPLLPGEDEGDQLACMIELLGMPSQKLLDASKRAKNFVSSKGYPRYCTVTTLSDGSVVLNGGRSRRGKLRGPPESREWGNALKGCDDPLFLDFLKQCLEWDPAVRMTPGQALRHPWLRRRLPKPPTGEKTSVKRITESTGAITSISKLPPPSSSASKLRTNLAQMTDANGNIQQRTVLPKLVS
Conditions: at 0.1 µM.

Assay [17] has as its target T1, Dual specificity tyrosine-phosphorylation-regulated kinase 2 (Homo sapiens). Conditions: at 1 µM.
The target of assay [18] is Glycogen synthase kinase-3 alpha (Homo sapiens) (UniProt P49840). Conditions: at 0.1 µM.
Assay [19] shares this target. Conditions: at 1 µM.
In assay [20] the target is Glycogen synthase kinase-3 beta (Homo sapiens) (UniProt P49841). Conditions: at 0.1 µM.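 Also: values are mean percent inhibition of GSK3B activity, from the GSK Published Kinase Inhibitor Set (PKIS) screening dataset.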

Data on 7 compounds can be found in ChEMBL document CHEMBL1961873, “Compounds: GSK PKIS; Assays: Nanosyn kinase panel” (2012).

Sequence of Dual specificity tyrosine-phosphorylation-regulated kinase 1B (Homo sapiens) (Q9Y463 whole entry, looked up): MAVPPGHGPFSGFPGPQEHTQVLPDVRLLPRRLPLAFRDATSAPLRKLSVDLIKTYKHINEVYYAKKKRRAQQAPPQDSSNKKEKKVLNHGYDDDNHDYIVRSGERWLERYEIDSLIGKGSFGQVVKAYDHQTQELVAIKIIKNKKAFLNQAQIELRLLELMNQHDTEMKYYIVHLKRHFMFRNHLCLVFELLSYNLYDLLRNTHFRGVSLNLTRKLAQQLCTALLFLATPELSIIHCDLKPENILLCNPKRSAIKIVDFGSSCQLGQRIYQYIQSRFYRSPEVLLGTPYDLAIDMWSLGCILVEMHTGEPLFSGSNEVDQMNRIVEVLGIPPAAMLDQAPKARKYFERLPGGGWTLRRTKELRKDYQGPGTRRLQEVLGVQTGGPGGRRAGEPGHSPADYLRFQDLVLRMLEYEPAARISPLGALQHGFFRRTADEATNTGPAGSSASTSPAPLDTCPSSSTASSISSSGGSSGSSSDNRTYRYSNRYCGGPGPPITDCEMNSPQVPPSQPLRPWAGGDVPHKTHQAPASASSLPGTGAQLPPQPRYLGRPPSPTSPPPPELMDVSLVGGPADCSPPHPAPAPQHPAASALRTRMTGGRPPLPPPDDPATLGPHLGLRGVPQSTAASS
Sequence of Dual specificity protein kinase CLK2 (Homo sapiens) (P49760 whole entry, looked up): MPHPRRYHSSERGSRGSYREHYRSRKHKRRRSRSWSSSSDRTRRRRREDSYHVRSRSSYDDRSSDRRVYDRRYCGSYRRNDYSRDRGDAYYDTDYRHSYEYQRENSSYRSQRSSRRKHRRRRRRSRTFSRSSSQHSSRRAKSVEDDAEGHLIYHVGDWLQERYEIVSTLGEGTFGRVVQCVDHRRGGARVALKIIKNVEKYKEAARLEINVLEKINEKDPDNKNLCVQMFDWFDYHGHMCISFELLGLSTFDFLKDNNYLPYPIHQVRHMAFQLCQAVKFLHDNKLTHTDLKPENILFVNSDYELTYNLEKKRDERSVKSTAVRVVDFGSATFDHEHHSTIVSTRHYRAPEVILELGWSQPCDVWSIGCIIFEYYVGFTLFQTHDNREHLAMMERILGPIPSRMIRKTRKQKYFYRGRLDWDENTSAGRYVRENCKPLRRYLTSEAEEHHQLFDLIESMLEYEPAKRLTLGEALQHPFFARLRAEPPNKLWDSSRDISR
Sequence of Cyclin-dependent kinase 5 (Homo sapiens) (Q00535 whole entry, looked up): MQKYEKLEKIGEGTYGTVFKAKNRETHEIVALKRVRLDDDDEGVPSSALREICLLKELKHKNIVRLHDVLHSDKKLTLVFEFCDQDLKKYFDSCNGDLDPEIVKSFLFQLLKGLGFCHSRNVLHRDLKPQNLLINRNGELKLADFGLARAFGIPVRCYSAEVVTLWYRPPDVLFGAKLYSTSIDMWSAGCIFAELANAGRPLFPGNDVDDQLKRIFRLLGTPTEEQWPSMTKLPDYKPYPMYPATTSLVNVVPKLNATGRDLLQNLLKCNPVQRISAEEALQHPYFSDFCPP
Sequence of Dual specificity protein kinase CLK3 (Homo sapiens) (P49761 whole entry, looked up): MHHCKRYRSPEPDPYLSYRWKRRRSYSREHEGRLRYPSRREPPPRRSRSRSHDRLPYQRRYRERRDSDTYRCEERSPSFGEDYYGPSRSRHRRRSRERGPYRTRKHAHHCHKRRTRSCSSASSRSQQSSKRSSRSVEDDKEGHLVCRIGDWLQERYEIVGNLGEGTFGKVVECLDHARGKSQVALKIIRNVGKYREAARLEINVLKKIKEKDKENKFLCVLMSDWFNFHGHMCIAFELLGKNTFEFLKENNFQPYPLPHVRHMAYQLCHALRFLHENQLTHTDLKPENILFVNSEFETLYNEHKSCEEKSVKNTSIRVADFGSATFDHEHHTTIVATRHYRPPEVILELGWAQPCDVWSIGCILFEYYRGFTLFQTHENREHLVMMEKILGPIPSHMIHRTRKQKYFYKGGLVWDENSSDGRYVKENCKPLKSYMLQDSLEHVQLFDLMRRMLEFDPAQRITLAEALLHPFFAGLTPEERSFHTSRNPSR
Sequence of Cyclin-dependent kinase 6 (Homo sapiens) (Q00534 whole entry): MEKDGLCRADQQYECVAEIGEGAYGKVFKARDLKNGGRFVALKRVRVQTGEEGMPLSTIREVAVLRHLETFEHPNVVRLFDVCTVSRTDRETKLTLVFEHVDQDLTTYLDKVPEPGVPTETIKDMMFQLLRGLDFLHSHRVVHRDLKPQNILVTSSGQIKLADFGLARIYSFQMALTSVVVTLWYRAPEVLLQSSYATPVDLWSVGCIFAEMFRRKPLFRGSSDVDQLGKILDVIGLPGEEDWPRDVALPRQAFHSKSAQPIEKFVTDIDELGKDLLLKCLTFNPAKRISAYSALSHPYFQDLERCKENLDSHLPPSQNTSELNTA
Sequence of Glycogen synthase kinase-3 alpha (Homo sapiens) (P49840 2-483 limits assumed): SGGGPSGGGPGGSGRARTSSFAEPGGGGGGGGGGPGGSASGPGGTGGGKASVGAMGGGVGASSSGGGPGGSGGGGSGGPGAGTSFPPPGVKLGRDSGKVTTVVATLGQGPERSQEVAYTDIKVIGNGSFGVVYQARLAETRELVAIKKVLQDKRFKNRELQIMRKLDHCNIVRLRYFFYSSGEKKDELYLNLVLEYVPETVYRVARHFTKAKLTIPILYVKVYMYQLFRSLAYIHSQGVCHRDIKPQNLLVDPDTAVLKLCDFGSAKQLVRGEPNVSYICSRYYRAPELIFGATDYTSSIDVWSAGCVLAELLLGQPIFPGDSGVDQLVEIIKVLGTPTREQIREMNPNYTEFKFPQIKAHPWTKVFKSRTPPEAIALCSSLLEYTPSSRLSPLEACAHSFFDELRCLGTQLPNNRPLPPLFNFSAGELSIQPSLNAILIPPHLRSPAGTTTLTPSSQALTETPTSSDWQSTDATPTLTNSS
Sequence of Glycogen synthase kinase-3 beta (Homo sapiens) (P49841 whole entry, looked up): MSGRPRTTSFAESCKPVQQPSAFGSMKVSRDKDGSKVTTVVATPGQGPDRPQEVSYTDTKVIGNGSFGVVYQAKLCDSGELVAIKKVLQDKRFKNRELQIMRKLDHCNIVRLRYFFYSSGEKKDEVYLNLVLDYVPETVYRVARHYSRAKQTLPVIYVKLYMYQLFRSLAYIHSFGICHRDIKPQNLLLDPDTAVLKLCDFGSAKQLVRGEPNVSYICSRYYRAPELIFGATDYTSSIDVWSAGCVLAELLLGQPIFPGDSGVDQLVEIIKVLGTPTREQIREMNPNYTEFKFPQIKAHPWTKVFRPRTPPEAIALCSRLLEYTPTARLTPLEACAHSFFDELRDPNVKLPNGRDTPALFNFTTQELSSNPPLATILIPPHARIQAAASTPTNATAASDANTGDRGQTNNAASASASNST
Sequence of CDK3/Cyclin E (Homo sapiens) (P24864 whole entry, looked up): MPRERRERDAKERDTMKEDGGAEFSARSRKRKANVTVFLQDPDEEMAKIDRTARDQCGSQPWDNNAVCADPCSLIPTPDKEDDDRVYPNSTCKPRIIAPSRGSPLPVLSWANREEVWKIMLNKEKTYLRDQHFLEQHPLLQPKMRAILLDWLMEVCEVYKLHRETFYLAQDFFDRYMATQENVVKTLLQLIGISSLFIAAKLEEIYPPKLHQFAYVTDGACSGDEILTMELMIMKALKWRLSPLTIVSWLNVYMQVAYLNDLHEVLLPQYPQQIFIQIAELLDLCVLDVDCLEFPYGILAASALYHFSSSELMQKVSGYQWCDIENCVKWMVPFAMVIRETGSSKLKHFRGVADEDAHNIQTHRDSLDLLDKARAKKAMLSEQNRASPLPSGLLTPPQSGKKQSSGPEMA
Sequence of CDK3/Cyclin E (Homo sapiens) (Q00526 whole entry, looked up): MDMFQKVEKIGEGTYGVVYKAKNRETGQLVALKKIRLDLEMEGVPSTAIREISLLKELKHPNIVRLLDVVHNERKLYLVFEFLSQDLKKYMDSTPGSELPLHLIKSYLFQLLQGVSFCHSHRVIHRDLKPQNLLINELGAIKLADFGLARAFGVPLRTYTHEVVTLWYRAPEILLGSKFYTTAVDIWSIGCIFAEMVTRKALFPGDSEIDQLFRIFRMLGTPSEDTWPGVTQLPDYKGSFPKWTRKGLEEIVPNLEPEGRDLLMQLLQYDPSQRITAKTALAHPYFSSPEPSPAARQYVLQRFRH
Sequence of Cyclin-dependent kinase 4 (Homo sapiens) (P11802 whole entry): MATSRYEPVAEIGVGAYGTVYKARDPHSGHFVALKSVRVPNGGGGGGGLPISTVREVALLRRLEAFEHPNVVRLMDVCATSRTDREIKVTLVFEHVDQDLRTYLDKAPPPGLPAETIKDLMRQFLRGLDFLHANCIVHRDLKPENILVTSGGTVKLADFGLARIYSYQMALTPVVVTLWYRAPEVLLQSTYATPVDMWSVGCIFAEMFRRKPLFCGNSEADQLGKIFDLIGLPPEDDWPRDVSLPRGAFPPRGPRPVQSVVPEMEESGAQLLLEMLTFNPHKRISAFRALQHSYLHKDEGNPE

Consider `COc1ccc2cc(-c3c(-c4ccncc4)nc(-c4ccc([S+](C)[O-])cc4C)n3C)ccc2c1` (stereo not given), for which the inhibition in assay [1] turned out to be 0.89%; in assay [2], 2.2%; in assay [3], 5.75%; in [4], 0.73%; in assay [5] it was 2.04%; in assay [6], 2.45%. For the same compound, the inhibition amounted to 4.45% in assay [7]; 1.09% in assay [8]; 1.03% in assay [9]; 0.64% in assay [10]; 2.67% in assay [11]; 2% in [12]. The inhibition in assay [13] was 7.26%; in assay [14], 2.45%; in assay [15], 6.41%; in assay [16] it was -0.45%; in assay [17], 0%; in [18], 7.28%. In addition, the results for the inhibition in assay [19] and in assay [20] were 15.4% and 5.99%, respectively.

Take `COc1cc(C)c(N(C)C(=O)CN(C)C)cc1Nc1nc(Nc2cccc(F)c2C(N)=O)c2cc[nH]c2n1`: the inhibition in [1] is 0.55%; in assay [2], -3.32%; in assay [3] it was -2.23%; in assay [4] it was -3.87%; in assay [5] it was -4.34%; in assay [6], -3.28%. Besides, the inhibition in [7] is -2.66%; in [8] it was 2.65%; in assay [9], 12.6%; in [10], -5.35%; in assay [11] it was -1.03%; in assay [12], 2.09%. For the same compound, the inhibition in [13] was 15.2%; in assay [14] it was -1.79%; in assay [15], 13.1%; in [16], 2.31%; in assay [17], 1.64%; in [18] it was -2.99%. The inhibition is -1.13% in assay [19] and -3.79% in assay [20].

In the case of `O=C(Nc1ccc(Oc2ccc3[nH]c(NC(=O)c4ccccc4)nc3c2)cc1)Nc1cc(C(F)(F)F)ccc1F`, the inhibition in [1] was -1.42%; in [2], 3.17%; in assay [3], 4.9%; in assay [4], 0.47%; in assay [5], 3.03%; in assay [6], 2.76%. For the same compound, the inhibition in assay [7] was found to be 4.46%; in assay [8] it was 0.71%; in assay [9], 1.05%; in assay [10] it was 1.59%; in [11] it was 3.71%; in [12], 1.94%. The inhibition stood at 4.75% in assay [13]; 0.86% in [14]; 3.47% in assay [15]; 2.36% in [16]; 3.65% in [17]; 3.49% in assay [18]. Besides, the figures for the inhibition in assay [19] and in assay [20] were 8.16% and 3.19%, respectively.

On to `c1ccc(-c2n[nH]cc2-c2ccnc(-c3ccc(OCCN4CCOCC4)cc3)c2)nc1`, for which the inhibition in [1] was 3.2%; in assay [2], 5.35%; in assay [3], 6.08%; in assay [4], 5.7%; in assay [5] it was 4.87%; in [6] it was 1.73%. Further, the inhibition in [7] was determined as 4.81%; in assay [8], 2.87%; in assay [9], 3.2%; in assay [10] it was 0.66%; in assay [11], 0.55%; in assay [12], 4.43%. Moreover, the inhibition is 5.39% in [13]; 7.33% in [14]; 6.5% in assay [15]; -0.9% in [16]; -1.36% in assay [17]; 5.19% in assay [18]. For the same compound, the figures for the inhibition in assay [19] and in assay [20] were 4.57% and 4.18%, respectively.

On to `CN(c1ccc(NC(=O)Nc2c(Cl)cccc2Cl)cc1)c1ccnc(Nc2cccc(CS(C)(=O)=O)c2)n1`, for which the inhibition was -0.7% in assay [1]; -0.86% in assay [2]; -0.25% in assay [3]; 0.43% in assay [4]; 1.99% in assay [5]; 3.57% in assay [6]. In addition, the inhibition was -0.75% in assay [7]; 3.63% in assay [8]; 5.49% in assay [9]; -0.2% in assay [10]; 1.23% in assay [11]; -0.53% in [12]. The inhibition in assay [13] is 0.63%; in assay [14] it was -0.2%; in assay [15], 1.52%; in assay [16], 2.28%; in assay [17], 1.29%; in assay [18] it was 4.09%. The inhibition was determined as 10% in assay [19] and 4.11% in [20].

For the compound `COc1cc(Nc2ncc3c(C)nc(-c4cccc(C(F)(F)F)c4)n3n2)cc(OC)c1OC`, the inhibition was determined as 7.51% in [1]; 1.78% in assay [2]; 3.89% in assay [3]; 1.13% in assay [4]; 9.6% in assay [5]; 3.14% in assay [6]. Also, the inhibition is 7.16% in assay [7]; 3.78% in assay [8]; 21.9% in assay [9]; 1.23% in [10]; 2.91% in [11]; 4.11% in assay [12]. Further, the inhibition is 29.8% in [13]; 0.38% in [14]; 11.2% in assay [15]; 2.73% in assay [16]; 3.63% in [17]; 2.88% in [18]. In addition, the inhibition was found to be 13.8% in [19] and 4.09% in assay [20].

With `NS(=O)(=O)c1ccc(N/N=C2\C(=O)Nc3ccc(-c4cnco4)cc32)cc1`, the inhibition turned out to be 89.2% in assay [1]; 6.57% in assay [2]; 42% in [3]; 50.2% in [4]; 71.8% in [5]; 9.49% in assay [6]. The inhibition in assay [7] is 50.3%; in assay [8], 5.36%; in assay [9], 35.9%; in assay [10], -3.12%; in assay [11], 1.68%; in assay [12], 29.3%. In addition, the inhibition stood at 81.2% in assay [13]; 4.08% in [14]; 38.5% in assay [15]; 9.21% in [16]; 52% in assay [17]; 31.6% in assay [18]. The values for the inhibition in assay [19] and in assay [20] were 67.4% and 26.4%, respectively.

In general, inhibition refers to the change of the read-out against control, counted positive when it falls.
